Measurements reported in PubChem BioAssay (NCATS).
Records with an inconclusive call do not appear. Activity calls are given as the source filed them. The call rests on the fitted dose curve.

Assay: Primary qHTS for Huh7 cytotoxicity: counterscreen for inhibitors of MERS-S pseudotyped particle cell entry (AID 1479147)
Details: cell viability read-out; series mostly up to 57.1 µM; activity change, negative = cytotoxicity: at the top concentration
On the % scale 0 is the no-effect control and ±100 the full control effect.

| Compound | outcome | activity change, negative = cytotoxicity |
| --- | --- | --- |
| CCCCOC(=O)c1ccc(N)cc1 | inactive | – |
| CCCCC(CC)COC(=O)c1ccccc1O (stereo not drawn) | inactive | – |
| CCOc1cc(CC(=O)N[C@@H](CC(C)C)c2ccccc2N2CCCCC2)ccc1C(=O)O | inactive | – |
| CN(C)C(=O)COC(=O)Cc1ccc(OC(=O)c2ccc(N=C(N)N)cc2)cc1 | inactive | – |
| C[C@](O)(CS(=O)(=O)c1ccc(F)cc1)C(=O)Nc1ccc(C#N)c(C(F)(F)F)c1 | inactive | – |
| CC(=O)NC[C@H]1CN(c2ccc(N3CCOCC3)c(F)c2)C(=O)O1 | inactive | – |
| COC(=O)c1cc(Cl)ccc1NS(=O)(=O)C(F)(F)F | inactive | – |
| c1ccc2sc(SSc3nc4ccccc4s3)nc2c1 | inactive [at 26.4 µM] | – |
| CC(C)COC(=O)c1ccc(N)cc1 | inactive | – |
| CCOC(=O)Oc1ccc(CCNC(=O)[C@H](CCSC)NC(C)=O)cc1OC(=O)OCC | inactive | – |
| CC(=O)Nc1ccc(C(=O)O)cc1 | inactive | – |
| O=P(O)(O)C(O)(Cn1ccnc1)P(=O)(O)O | inactive | – |
| CC(=O)N=c1sc(S(N)(=O)=O)nn1C | – | -5.66% (inactive) |
| CCCCCCCCCCCCCCCC(=O)OC(C)C | inactive | – |
| CCCC(=O)O[C@]1(C(=O)CO)CC[C@H]2[C@@H]3CCC4=CC(=O)CC[C@]4(C)[C@H]3[C@@H](O)C[C@@]21C | inactive | – |
| CCCC(=O)O[C@]1(C(=O)COC(=O)CC)CC[C@H]2[C@@H]3CCC4=CC(=O)CC[C@]4(C)[C@H]3[C@@H](O)C[C@@]21C | inactive [at 26.4 µM] | – |
| Nc1nc(Cl)nc2c1ncn2[C@@H]1O[C@H](CO)[C@@H](O)[C@@H]1F | – | -30.8% (inactive) |
| CCCc1nc(C(C)(C)O)c(C(=O)OCc2oc(=O)oc2C)n1Cc1ccc(-c2ccccc2-c2nn[nH]n2)cc1 | – | 3.64% (inactive) |
| Cc1ccc(C(=O)C(=O)O)cc1C | inactive | – |

| Compound | outcome | activity change, negative = cytotoxicity |
| --- | --- | --- |
| Nc1nc2[nH]cc(CCc3ccc(C(=O)N[C@@H](CCC(=O)O)C(=O)O)cc3)c2c(=O)[nH]1 | inactive | – |
| O=C(COCCOCCOCC(=O)Nc1c(I)cc(I)c(C(=O)O)c1I)Nc1c(I)cc(I)c(C(=O)O)c1I | inactive | – |
| CC(C)(C)NCC(O)COc1cccc2c1C[C@H](O)[C@H](O)C2 (stereo partly drawn) | – | 1.78% (inactive) |
| CN[C@@H]1[C@H](O)[C@H](NC)[C@H]2O[C@@]3(O)C(=O)C[C@@H](C)O[C@H]3O[C@@H]2[C@H]1O | inactive | – |
| C#CCN[C@@H]1CCc2ccccc21 | – | 3.01% (inactive) |
| CO[C@@H]1[C@@H](OC(N)=O)[C@@H](O)[C@H](Oc2ccc3c(O)c(NC(=O)c4ccc(O)c(CC=C(C)C)c4)c(=O)oc3c2C)OC1(C)C | inactive | – |
| C/C(=N\O)[C@@H](C)NCC(C)(C)CN[C@H](C)/C(C)=N/O | – | -22.6% (inactive) |
| CC(=O)CC(c1ccc([N+](=O)[O-])cc1)c1c(O)c2ccccc2oc1=O (stereo not drawn) | – | 1.75% (inactive) |
| C[N+](C)(C)CCOC(N)=O | inactive | – |
| CCn1cc(C(=O)O)c(=O)c2cc(F)c(N3CCNC(C)C3)c(F)c21 (stereo not drawn) | – | -2.84% (inactive) |
| CC[N+](C)(CC)CCOC(=O)C1c2ccccc2Oc2ccccc21 | – | -15.2% (inactive) |
| C/C(=C(\CCO)SS/C(CCO)=C(\C)N(C=O)Cc1cnc(C)nc1N)N(C=O)Cc1cnc(C)nc1N | inactive | – |
| CN1[C@@H]2CC(OC(=O)[C@H](CO)c3ccccc3)C[C@H]1[C@@H]1O[C@@H]12 (stereo partly drawn) | inactive | – |
| O=C(O)Cc1cccc2ccccc12 | – | 3.65% (inactive) |
| CCC(=O)c1c(O)cc(O)cc1O | inactive | – |
| Nc1ccc(S(=O)(=O)c2ccc(N)cc2)cc1 | – | 1.68% (inactive) |
| NCCCCCC(=O)O | inactive | – |
| Nc1ncnc2nc[nH]c12 | – | 3.35% (inactive) |
| O=c1oc2ccccc2c(O)c1Cc1c(O)c2ccccc2oc1=O | inactive | – |
